# Source: PubChem BioAssay AID588342 (National Center for Advancing Translational Sciences (NCATS), 2011)
# Hit rate of the full screen: of about 360,000 compounds, about 25,000 (6.9%) were called active. Another 9% or so got no clear call; they are omitted. The sample holds actives, similar compounds and a random draw of the others, so the mix is not that of the screen. Unmarked numbers belong to inactive results. Calls come from the whole dose curve; as a rule, active = well fitted inhibition curve with a large enough effect; inconclusive = small, poorly fitted or top-dose-only effect; inactive = flat fitted curve, though single readings scatter.
# Molecular target: Luciferin 4-monooxygenase (Photinus pyralis) (UniProt P08659)
# Sequence (P08659 whole entry, looked up): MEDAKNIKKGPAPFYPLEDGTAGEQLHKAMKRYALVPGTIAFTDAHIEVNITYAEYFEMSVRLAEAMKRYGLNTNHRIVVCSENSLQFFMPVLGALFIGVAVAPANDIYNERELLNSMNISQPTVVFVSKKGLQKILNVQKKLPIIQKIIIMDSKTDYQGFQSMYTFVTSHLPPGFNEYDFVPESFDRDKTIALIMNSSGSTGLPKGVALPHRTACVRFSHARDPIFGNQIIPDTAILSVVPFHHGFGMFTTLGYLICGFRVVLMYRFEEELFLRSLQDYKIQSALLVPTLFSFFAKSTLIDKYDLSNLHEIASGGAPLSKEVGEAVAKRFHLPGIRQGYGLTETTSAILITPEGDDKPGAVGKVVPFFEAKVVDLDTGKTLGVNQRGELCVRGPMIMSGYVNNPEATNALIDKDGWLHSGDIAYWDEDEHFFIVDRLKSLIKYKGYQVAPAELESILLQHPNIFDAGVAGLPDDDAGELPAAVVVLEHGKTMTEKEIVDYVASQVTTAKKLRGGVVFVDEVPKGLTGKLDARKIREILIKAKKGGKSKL
# Assay: qHTS profiling assay for firefly luciferase inhibitor/activator using purifed enzyme and Km concentrations of substrates (counterscreen for miR-21 project); note: nearly all actives have a fitted effect of over 55% in size;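 for activity change, negative = inhibition: plate controls were vehicle for no effect and reference inhibitor for full effect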
# Settings: purified FLuc, luminescence inhibition; series mostly up to 57.5 µM; activity change, negative = inhibition: at the top concentration
# Outline: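 Biochemical qHTS of compounds, final roughly 60 µM downward over six points, against 10 nM purified firefly luciferase using Km concentrations of substrates (10 uM D-luciferin, 10 uM ATP) in Tris acetate pH 7.5 buffer; luminescence output.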
# Potency is the fitted concentration of half-maximal effect.
Structure (SMILES),Potency,"activity change, negative = inhibition [%]"
Cc1nc2ccn(Cc3cccs3)c(=O)c2cc1C(=O)NCc1ccc(Cl)cc1,,-0.0141
c1ccc(C2=Nc3cccc4cccc(c34)N2)cc1,15.1 µM (active),
O=C1CCNCCN1[C@H](CO)Cc1ccccc1,,1.19
O=C(Nc1ccccc1)c1cc2ccccc2[nH]1,9.53 µM (active),
CCOc1cccc(C(=O)Nc2nnc(-c3cccs3)s2)c1,1.51 µM (active),
Cc1ccc(OCC(=O)Nc2ccc(OCc3cc(=O)n4c(C)csc4n3)cc2)cc1C,,-0.234
CCc1ccc(Oc2coc3cc(OC(=O)c4cc5ccccc5oc4=O)ccc3c2=O)cc1,,-4.51
CCOC(=O)CNC(=O)c1nn(-c2cccc(OC)c2)c(=O)c2ccccc12,,-18.1
O=S(=O)(c1ccc(Br)cc1)c1nnn2c1nc(NC1CCCCCC1)c1sccc12,,-3.5
CC(C)NC(=O)C(=O)N/N=C/c1ccco1,,5.52
Cc1ccccc1CSc1nc2c([nH]c3ccccc32)c(=O)n1C,,-1.85
COC(=O)c1ccc(NC(=O)c2cc(S(=O)(=O)N3CCC(C)CC3)cn2C)cc1,,0.945
Cc1ccc(NC(=O)CSCC(=O)NC2CCCCC2)cc1,,-3.2
C/C(=N\NC(=O)Cc1ccc(Cl)cc1)c1ccccn1,,5.25
CCCC(NS(=O)(=O)c1ccc(OC)cc1)C(=O)O (configuration not stated),,-1.49
Cc1cc(C)cc(NC(=O)C(c2ccccc2)N2CCN(CC(=O)N3CCCC3)CC2)c1 (configuration not stated),,3.43
COc1ccc(CCNC(=O)CCc2c(C)nc3c(c(C)nn3-c3ccc(C)c(C)c3)c2C)c(OC)c1OC,,-9.01
CC1CCCC(C)N1C(=O)COC(=O)COc1ccccc1C#N (configuration not stated),,2.51
O=C(CCn1c(=O)oc2ccccc21)Nc1ccon1,,-14.9
Cc1ccc(C)c(CNC(=O)c2cc3ccccn3n2)c1,,-5.12
CCCCOC(=O)Nc1nnc(CC(=O)NCc2ccccc2)s1,,0.516
COc1ccccc1NC(=O)C(C)OC(=O)CC1CCCC1 (configuration not stated),,4.56
CC(=O)c1nn(-c2ccc(OC(F)(F)F)cc2)nc1Nc1ccccc1,0.379 µM (active),
CCCSc1ncc(Cl)c(C(=O)Nc2sc3c(c2C(=O)NCCOC)CCCC3)n1,,-5.29
S=C(Cc1ccc(Cl)cc1)N1CCOCC1,,-1.16
O=C(NCCC1=CCCCC1)C1CCN(Cc2cnn(-c3ccccc3)c2-n2cccc2)CC1,,0.886

Structure (SMILES),Potency,"activity change, negative = inhibition [%]"
C/C(=C\C(=O)c1ccccc1)Nc1cccc(O)c1,3.38 µM (active),
Cc1ccc(C2Nc3cccc4cccc(c34)N2)cc1,10.7 µM (active),
CCOC(=O)c1c(NC(=O)c2cc(-c3ccc(Cl)cc3)on2)sc2c1CCCC2,,-12.9
COc1cccc(/C=N/NC(=O)CNC(=O)c2ccc(S(=O)(=O)N3CCOCC3)cc2)c1OC,,0.36
COc1ccc2nc(Nc3nc4cc5c(cc4s3)OCCO5)sc2c1,9.53 µM (active),
COc1cc(C(=O)NCC2(c3ccccc3)CCCC2)ccc1OC(C)C,,0.624
CCOC(=O)c1cnc2c(C)cc(C)cc2c1Nc1ccc(N2CCOCC2)cc1,,-12.7
Cc1cc(C(F)(F)F)nc(SCC(=O)Nc2nccs2)n1,,6.31
CCCN(CCC)CCCNC(=O)Cn1cc2c(n1)-c1c(oc(C(=O)N3CCCC3)c1C)CC2,,-4.79
CC(C)(C)N1CC(c2nc3ccccc3n2Cc2ccc(F)cc2)CC1=O (configuration not stated),,-0.554
O=C(Nc1ccccc1N1CCCCC1)c1ccc2nccnc2c1,,-1.25
CCn1c(SCc2ccccc2)nc2c(c1=O)SCC2,,-2.37
CCCOc1ccc(NC(=O)C2OC3OC(C)(C)OC3C3OC(C)(C)OC23)cc1 (configuration not stated),,7.57
O=C(C1CCC(Cn2c(=O)c3sccc3n(Cc3ccccc3F)c2=O)CC1)N1CCCCC1 (configuration not stated),,-10.1
Cc1ccc(-n2c(-c3ccc(Cl)cc3)n[nH]c2=S)cc1,,-2.19
CCN(CC)C(=O)CSc1ncnc2c1cnn2-c1ccccc1,16.9 µM (active),
COc1ccc2c(c1)CCc1c(C(=O)N3CCCC3)noc1-2,12 µM (active),
Nc1nnnn1CC(=O)N/N=C/c1ccc(-c2cccc(Cl)c2)o1,inactive,
O=C(c1c(F)cccc1F)N1CCN(S(=O)(=O)c2ccc3c(c2)OCCO3)CC1,,2.43
CC(=O)c1ccccc1NC(=O)C1CC(=O)N(c2ccc3c(c2)OCCO3)C1 (configuration not stated),,-0.95
O=C(N/N=C/c1ccc2c(c1)OCO2)c1ccc(Cn2cc([N+](=O)[O-])cn2)o1,6.75 µM (active),
Cc1cccc(NC(=O)N2CCC(CN3CCc4ccccc4C3)CC2)c1C,,-0.966
CN1CCN(c2ccc(NC(=O)c3ccccc3)cc2)CC1,10.7 µM (active),
CCOC(=O)c1cc2c(nc1NC(=S)Nc1ccccc1)CC(C)(CC)OC2 (configuration not stated),,1.94
COc1ccc(-n2ncc3c(N4CCc5ccccc54)ncnc32)cc1,0.379 µM (active),
NC(=O)CSc1c[nH]c2ccccc12,,-10.3
